Holding throughout (test): PBM; 200 nM protein, PBS
Details in all cases: dsDNA, one strand shown

The target of assay [1] is T1, PAX4 (Homo sapiens, UniProt O43316 9-242, R200K).
T1 sequence: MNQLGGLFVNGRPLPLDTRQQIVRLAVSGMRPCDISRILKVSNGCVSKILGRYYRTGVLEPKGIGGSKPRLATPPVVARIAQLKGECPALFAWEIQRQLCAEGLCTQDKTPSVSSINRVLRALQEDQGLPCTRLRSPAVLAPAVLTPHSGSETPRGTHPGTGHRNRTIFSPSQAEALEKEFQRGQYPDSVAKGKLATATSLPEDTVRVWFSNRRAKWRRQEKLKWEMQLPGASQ

The target of assay [2] is T2, PAX4 (Homo sapiens, UniProt O43316 9-242).
T2 sequence: T1 sequence with K192R

Assay [3] addresses T3, PAX4 (Homo sapiens, UniProt O43316 9-242, R200Q).
T3 sequence: T1 sequence with K192Q

Assay [4] addresses T4, PAX4 (Homo sapiens, UniProt O43316 9-242, F177V).
T4 sequence: T1 sequence with F169V, K192R

In assay [5] the target is T5, PAX4 (Homo sapiens, UniProt O43316 9-242, F177Y).
T5 sequence: T1 sequence with F169Y, K192R

Assay [6] deals with VAX1 (Homo sapiens, UniProt Q5SQQ9 86-172).
Chain of VAX1 (Homo sapiens, UniProt Q5SQQ9 86-172) (Q5SQQ9 86-172): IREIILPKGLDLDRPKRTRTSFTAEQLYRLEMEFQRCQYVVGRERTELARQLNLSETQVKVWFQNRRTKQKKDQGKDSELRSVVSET
Assay [7] concerns the target VAX1 (Homo sapiens, UniProt Q5SQQ9 86-172, T142I).
In assay [8] the target is T6, PAX4 (Homo sapiens, UniProt O43316 9-242, R227W).
T6 sequence: T1 sequence with K192R, R219W

The target in assay [9] is VAX1 (Homo sapiens, UniProt Q5SQQ9 86-172, K157R).
Chain of VAX1 (Homo sapiens, UniProt Q5SQQ9 86-172, K157R) (Q5SQQ9 86-172 K157R): as the sequence (Q5SQQ9 86-172) above, with K72R counted along it
Assay [10] concerns the target PROP1 (Homo sapiens, UniProt O75360 56-141).
Assay [11] addresses PROP1 (Homo sapiens, UniProt O75360 56-141, R99H).
In assay [12] the target is PROP1 (Homo sapiens, UniProt O75360 56-141, F88S).
Chain of PROP1 (Homo sapiens, UniProt O75360 56-141, F88S) (O75360 56-141 F88S): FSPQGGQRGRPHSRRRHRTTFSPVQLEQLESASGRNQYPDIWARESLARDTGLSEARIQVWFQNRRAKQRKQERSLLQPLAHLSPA

Positions count from the first letter of the chain named.

Chain of PROP1 (Homo sapiens, UniProt O75360 56-141) (O75360 56-141): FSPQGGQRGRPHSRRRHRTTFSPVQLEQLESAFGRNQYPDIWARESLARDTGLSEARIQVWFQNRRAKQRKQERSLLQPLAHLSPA
Chain of PROP1 (Homo sapiens, UniProt O75360 56-141, R99H) (O75360 56-141 R99H): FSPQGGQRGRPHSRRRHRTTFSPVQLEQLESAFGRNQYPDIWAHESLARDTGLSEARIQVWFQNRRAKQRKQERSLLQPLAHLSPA
Chain of VAX1 (Homo sapiens, UniProt Q5SQQ9 86-172, T142I) (Q5SQQ9 86-172 T142I): as the sequence (Q5SQQ9 86-172) above, with T57I counted along it

Take GAAGCTTC: the binding signal was 9.21 upbm affinity estimate (log intensity, higher = more binding, comparable within an allelic series) with PAX4 [1]; 9.26 upbm affinity estimate (log intensity, higher = more binding, comparable within an allelic series) with PAX4 [2]; 9.45 upbm affinity estimate (log intensity, higher = more binding, comparable within an allelic series) in the assay with PAX4 [3]; 9.5 upbm affinity estimate (log intensity, higher = more binding, comparable within an allelic series) with PAX4 [4]; 9.42 upbm affinity estimate (log intensity, higher = more binding, comparable within an allelic series) with PAX4 [5]; 6.86 upbm affinity estimate (log intensity, higher = more binding, comparable within an allelic series) with VAX1 [6]. For the same sequence, the binding signal in the assay with VAX1 [7] is 7.04 upbm affinity estimate (log intensity, higher = more binding, comparable within an allelic series); with PAX4 [8], 9.35 upbm affinity estimate (log intensity, higher = more binding, comparable within an allelic series); with VAX1 [9] it was 6.85 upbm affinity estimate (log intensity, higher = more binding, comparable within an allelic series).

In the case of ACCGGGGC, the binding signal with PAX4 [1] is 9.07 upbm affinity estimate (log intensity, higher = more binding, comparable within an allelic series); with PAX4 [2] it was 9.11 upbm affinity estimate (log intensity, higher = more binding, comparable within an allelic series); with PAX4 [3] it was 9.2 upbm affinity estimate (log intensity, higher = more binding, comparable within an allelic series); with PAX4 [4], 9.11 upbm affinity estimate (log intensity, higher = more binding, comparable within an allelic series); with PAX4 [5], 9.09 upbm affinity estimate (log intensity, higher = more binding, comparable within an allelic series); with PAX4 [8], 9.2 upbm affinity estimate (log intensity, higher = more binding, comparable within an allelic series).

Consider AAGGGGGC, for which the binding signal with PAX4 [1] is 9.31 upbm affinity estimate (log intensity, higher = more binding, comparable within an allelic series); with PAX4 [2], 9.38 upbm affinity estimate (log intensity, higher = more binding, comparable within an allelic series); in the assay with PAX4 [3] it was 9.38 upbm affinity estimate (log intensity, higher = more binding, comparable within an allelic series); in the assay with PAX4 [4], 9.25 upbm affinity estimate (log intensity, higher = more binding, comparable within an allelic series); with PAX4 [5] it was 9.22 upbm affinity estimate (log intensity, higher = more binding, comparable within an allelic series); in the assay with PROP1 [10], 6.71 upbm affinity estimate (log intensity, higher = more binding, comparable within an allelic series). For the same sequence, the binding signal was 6.71 upbm affinity estimate (log intensity, higher = more binding, comparable within an allelic series) in the assay with PROP1 [11]; 6.36 upbm affinity estimate (log intensity, higher = more binding, comparable within an allelic series) in the assay with PROP1 [12]; 9.29 upbm affinity estimate (log intensity, higher = more binding, comparable within an allelic series) with PAX4 [8].

Turning to ATTTAGAG, the binding signal with PAX4 [1] is 10.6 upbm affinity estimate (log intensity, higher = more binding, comparable within an allelic series); with PAX4 [2], 10.7 upbm affinity estimate (log intensity, higher = more binding, comparable within an allelic series); in the assay with PAX4 [3], 10.6 upbm affinity estimate (log intensity, higher = more binding, comparable within an allelic series); in the assay with PAX4 [4], 10.1 upbm affinity estimate (log intensity, higher = more binding, comparable within an allelic series); in the assay with PAX4 [5], 10.2 upbm affinity estimate (log intensity, higher = more binding, comparable within an allelic series); with PAX4 [8], 10.2 upbm affinity estimate (log intensity, higher = more binding, comparable within an allelic series).

As to TGGGCCCA, the binding signal is 9.53 upbm affinity estimate (log intensity, higher = more binding, comparable within an allelic series) with PAX4 [1]; 9.41 upbm affinity estimate (log intensity, higher = more binding, comparable within an allelic series) with PAX4 [2]; 9.57 upbm affinity estimate (log intensity, higher = more binding, comparable within an allelic series) with PAX4 [3]; 9.2 upbm affinity estimate (log intensity, higher = more binding, comparable within an allelic series) with PAX4 [4]; 9.37 upbm affinity estimate (log intensity, higher = more binding, comparable within an allelic series) with PAX4 [5]; 9.35 upbm affinity estimate (log intensity, higher = more binding, comparable within an allelic series) in the assay with PAX4 [8].

Consider CTGAGCGC, for which the binding signal is 9.25 upbm affinity estimate (log intensity, higher = more binding, comparable within an allelic series) with PAX4 [1]; 9.2 upbm affinity estimate (log intensity, higher = more binding, comparable within an allelic series) in the assay with PAX4 [2]; 9.31 upbm affinity estimate (log intensity, higher = more binding, comparable within an allelic series) with PAX4 [3]; 9.15 upbm affinity estimate (log intensity, higher = more binding, comparable within an allelic series) with PAX4 [4]; 9.2 upbm affinity estimate (log intensity, higher = more binding, comparable within an allelic series) with PAX4 [5]; 9.27 upbm affinity estimate (log intensity, higher = more binding, comparable within an allelic series) in the assay with PAX4 [8].

For GAGCTCGC, the binding signal in the assay with PAX4 [1] is 9.35 upbm affinity estimate (log intensity, higher = more binding, comparable within an allelic series); with PAX4 [2] it was 9.28 upbm affinity estimate (log intensity, higher = more binding, comparable within an allelic series); with PAX4 [3], 9.32 upbm affinity estimate (log intensity, higher = more binding, comparable within an allelic series); with PAX4 [4] it was 9.23 upbm affinity estimate (log intensity, higher = more binding, comparable within an allelic series); with PAX4 [5] it was 9.12 upbm affinity estimate (log intensity, higher = more binding, comparable within an allelic series); with PAX4 [8] it was 9.26 upbm affinity estimate (log intensity, higher = more binding, comparable within an allelic series).

As for GAATTAAC, the binding signal with PAX4 [1] is 11.6 upbm affinity estimate (log intensity, higher = more binding, comparable within an allelic series); with PAX4 [2], 12.2 upbm affinity estimate (log intensity, higher = more binding, comparable within an allelic series); with PAX4 [3], 11.9 upbm affinity estimate (log intensity, higher = more binding, comparable within an allelic series); in the assay with PAX4 [4], 10.4 upbm affinity estimate (log intensity, higher = more binding, comparable within an allelic series); in the assay with PAX4 [5] it was 11 upbm affinity estimate (log intensity, higher = more binding, comparable within an allelic series); with PAX4 [8], 10.8 upbm affinity estimate (log intensity, higher = more binding, comparable within an allelic series).

As to CGGGCCAC, the binding signal with PAX4 [1] was 9.16 upbm affinity estimate (log intensity, higher = more binding, comparable within an allelic series); with PAX4 [2], 9.26 upbm affinity estimate (log intensity, higher = more binding, comparable within an allelic series); with PAX4 [3], 9.31 upbm affinity estimate (log intensity, higher = more binding, comparable within an allelic series); in the assay with PAX4 [4], 9.28 upbm affinity estimate (log intensity, higher = more binding, comparable within an allelic series); with PAX4 [5] it was 9.41 upbm affinity estimate (log intensity, higher = more binding, comparable within an allelic series); with PAX4 [8], 9.3 upbm affinity estimate (log intensity, higher = more binding, comparable within an allelic series).

Take CACCGGCC: the binding signal is 9.22 upbm affinity estimate (log intensity, higher = more binding, comparable within an allelic series) with PAX4 [1]; 9.3 upbm affinity estimate (log intensity, higher = more binding, comparable within an allelic series) with PAX4 [2]; 9.31 upbm affinity estimate (log intensity, higher = more binding, comparable within an allelic series) with PAX4 [3]; 9.16 upbm affinity estimate (log intensity, higher = more binding, comparable within an allelic series) with PAX4 [4]; 9.17 upbm affinity estimate (log intensity, higher = more binding, comparable within an allelic series) in the assay with PAX4 [5]; 6.75 upbm affinity estimate (log intensity, higher = more binding, comparable within an allelic series) with PROP1 [10]. For the same sequence, the binding signal in the assay with PROP1 [11] is 6.63 upbm affinity estimate (log intensity, higher = more binding, comparable within an allelic series); with PROP1 [12], 6.3 upbm affinity estimate (log intensity, higher = more binding, comparable within an allelic series); with PAX4 [8], 9.27 upbm affinity estimate (log intensity, higher = more binding, comparable within an allelic series).

With CCGGGCCC, the binding signal with PAX4 [1] is 9.07 upbm affinity estimate (log intensity, higher = more binding, comparable within an allelic series); with PAX4 [2] it was 9.07 upbm affinity estimate (log intensity, higher = more binding, comparable within an allelic series); with PAX4 [3], 9.07 upbm affinity estimate (log intensity, higher = more binding, comparable within an allelic series); with PAX4 [4], 9.05 upbm affinity estimate (log intensity, higher = more binding, comparable within an allelic series); with PAX4 [5], 9 upbm affinity estimate (log intensity, higher = more binding, comparable within an allelic series); with PROP1 [10], 6.54 upbm affinity estimate (log intensity, higher = more binding, comparable within an allelic series). Moreover, the binding signal with PROP1 [11] was 6.73 upbm affinity estimate (log intensity, higher = more binding, comparable within an allelic series); with PROP1 [12], 6.36 upbm affinity estimate (log intensity, higher = more binding, comparable within an allelic series); with PAX4 [8], 9.12 upbm affinity estimate (log intensity, higher = more binding, comparable within an allelic series).

As for CTAATCAG, the binding signal with PAX4 [1] was 11.2 upbm affinity estimate (log intensity, higher = more binding, comparable within an allelic series); in the assay with PAX4 [2], 11.6 upbm affinity estimate (log intensity, higher = more binding, comparable within an allelic series); with PAX4 [3] it was 11.3 upbm affinity estimate (log intensity, higher = more binding, comparable within an allelic series); with PAX4 [4] it was 10.1 upbm affinity estimate (log intensity, higher = more binding, comparable within an allelic series); with PAX4 [5], 10.5 upbm affinity estimate (log intensity, higher = more binding, comparable within an allelic series); with PAX4 [8] it was 10.3 upbm affinity estimate (log intensity, higher = more binding, comparable within an allelic series).

As for GCGAGGCC, the binding signal was 9.39 upbm affinity estimate (log intensity, higher = more binding, comparable within an allelic series) with PAX4 [1]; 9.4 upbm affinity estimate (log intensity, higher = more binding, comparable within an allelic series) with PAX4 [2]; 9.36 upbm affinity estimate (log intensity, higher = more binding, comparable within an allelic series) with PAX4 [3]; 9.18 upbm affinity estimate (log intensity, higher = more binding, comparable within an allelic series) with PAX4 [4]; 9.2 upbm affinity estimate (log intensity, higher = more binding, comparable within an allelic series) in the assay with PAX4 [5]; 9.27 upbm affinity estimate (log intensity, higher = more binding, comparable within an allelic series) in the assay with PAX4 [8].

Take CCAAGTCC: the binding signal with PAX4 [1] was 9.27 upbm affinity estimate (log intensity, higher = more binding, comparable within an allelic series); with PAX4 [2] it was 9.3 upbm affinity estimate (log intensity, higher = more binding, comparable within an allelic series); in the assay with PAX4 [3], 9.4 upbm affinity estimate (log intensity, higher = more binding, comparable within an allelic series); with PAX4 [4] it was 9.27 upbm affinity estimate (log intensity, higher = more binding, comparable within an allelic series); with PAX4 [5], 9.25 upbm affinity estimate (log intensity, higher = more binding, comparable within an allelic series); with PAX4 [8], 9.38 upbm affinity estimate (log intensity, higher = more binding, comparable within an allelic series).

Consider AGCTGCCG, for which the binding signal in the assay with PAX4 [1] was 9.44 upbm affinity estimate (log intensity, higher = more binding, comparable within an allelic series); in the assay with PAX4 [2], 9.42 upbm affinity estimate (log intensity, higher = more binding, comparable within an allelic series); with PAX4 [3], 9.33 upbm affinity estimate (log intensity, higher = more binding, comparable within an allelic series); with PAX4 [4], 9.27 upbm affinity estimate (log intensity, higher = more binding, comparable within an allelic series); in the assay with PAX4 [5], 9.2 upbm affinity estimate (log intensity, higher = more binding, comparable within an allelic series); with PAX4 [8], 9.31 upbm affinity estimate (log intensity, higher = more binding, comparable within an allelic series).

As to CGCCCGGC, the binding signal with PAX4 [1] is 9.26 upbm affinity estimate (log intensity, higher = more binding, comparable within an allelic series); with PAX4 [2] it was 9.23 upbm affinity estimate (log intensity, higher = more binding, comparable within an allelic series); with PAX4 [3], 9.1 upbm affinity estimate (log intensity, higher = more binding, comparable within an allelic series); in the assay with PAX4 [4], 8.97 upbm affinity estimate (log intensity, higher = more binding, comparable within an allelic series); in the assay with PAX4 [5] it was 9.01 upbm affinity estimate (log intensity, higher = more binding, comparable within an allelic series); with PAX4 [8] it was 9.06 upbm affinity estimate (log intensity, higher = more binding, comparable within an allelic series).
